# Reference: PubChem BioAssay (NCATS)
# Inconclusive results are not listed. Active and inactive are the calls of the source. Unless noted, the call rests on the fitted dose curve; in most records, active means well fitted curve in the direction sought with a large enough effect; inconclusive means small, poorly fitted or top-dose-only effect, or another doubt; inactive means no such curve, though single readings can be large; an effect the other way counts as inactive or inconclusive.
# How the values were obtained:
# [1] = Quantitative High-Throughput drug screen in 47 multiple myeloma cell lines against the NCATS MIPE library collection: VP6_DJ cell viability assay (AID 1919867); further: nearly all actives have a fitted effect of over 40% in size; further: potency means the concentration at half of the fitted maximal effect
# Summary of the method: (§1)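 Cells were exposed to library compounds for 48 hours, after which ATP was measured by CellTiter-Glo. Signal was taken as median relative luminescence units.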
# [2] = Quantitative High-Throughput drug screen in 47 multiple myeloma cell lines against the NCATS MIPE library collection: UTMC2_PLB cell viability assay (AID 1919868); further: nearly all actives have a fitted effect of over 55% in size; further: potency means the concentration at half of the fitted maximal effect
# Summary of the method: as §1
# [3] = Quantitative High-Throughput drug screen in 47 multiple myeloma cell lines against the NCATS MIPE library collection: PE2_PLB cell viability assay (AID 1919869); further: nearly all actives have a fitted effect of over 35% in size; further: potency means the concentration at half of the fitted maximal effect
# Summary of the method: as §1
# [4] = Quantitative High-Throughput drug screen in 47 multiple myeloma cell lines against the NCATS MIPE library collection: PCM6_Riken cell viability assay (AID 1919870); further: nearly all actives have a fitted effect of over 30% in size; further: potency means the concentration at half of the fitted maximal effect
# Summary of the method: as §1
# [5] = Quantitative High-Throughput drug screen in 47 multiple myeloma cell lines against the NCATS MIPE library collection: RPMI8226_ATCC cell viability assay (AID 1919871); further: nearly all actives have a fitted effect of over 30% in size; further: potency means the concentration at half of the fitted maximal effect
# Summary of the method: as §1
# [6] = Quantitative High-Throughput drug screen in 47 multiple myeloma cell lines against the NCATS MIPE library collection: OPM2_DSMZ cell viability assay (AID 1919872); further: nearly all actives have a fitted effect of over 30% in size
# Summary of the method: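 Relative luminescence from CellTiter-Glo served as the viability signal, referenced to DMSO-treated (100%) and cell-free medium (0%) controls. Treatment lasted 48 hours at 37C with 500 cells per well.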
# [7] = Quantitative High-Throughput drug screen in 47 multiple myeloma cell lines against the NCATS MIPE library collection: KMS11_JCRBsus cell viability assay (AID 1919873); further: nearly all actives have a fitted effect of over 50% in size; further: potency means the concentration at half of the fitted maximal effect
# Summary of the method: as §1
# [8] = qHTS drug screen for cell cycle checkpoint inhibitors in PARPi-resistant BRCA-mutant ovarian cancer cell lines. (AID 1963452; calls by dose curve); conditions: PEO1/OlaR viability, CellTiter-Glo luminescence, 96 h, stronger effect = lower value
# Summary of the method: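 PEO1, PEO4 and PEO1/OlaR ovarian cancer cells, 600 per well, exposed 96 h at 37C to a dilution series. Viability read by CellTiter-Glo luminescence, normalized to DMSO and empty wells; activity summarized as Z-AUC.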
# [9] = Quantitative High-Throughput drug screen in 47 multiple myeloma cell lines against the NCATS MIPE library collection: KMS28BM_JCRB cell viability assay (AID 1919874); further: nearly all actives have a fitted effect of over 35% in size; further: potency means the concentration at half of the fitted maximal effect
# Summary of the method: as §1
# [10] = target: Cytochrome P450 3A4 (Homo sapiens) (UniProt P08684); assay: qHTS for inhibitors of CYP3A4 against the NCATS DSHEA and TCM libraries (AID 1919971);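 further: on the % scale 0 is the no-effect control and ±100 the full control effect; inhibition lowers luminescence from luciferin made by CYP3A4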
# Summary of the method: (§2)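 Each CYP isoform and its pro-luciferin substrate, at isoform-specific final concentrations, were preincubated 15 min at RT with substances. NADPH regeneration solution (1x) started a 30-45 min reaction, and P450-Glo luminescence was read.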
# [11] = target: Cytochrome P450 2D6 (Homo sapiens) (UniProt P10635); assay: qHTS for inhibitors of CYP2D6 against the NCATS DSHEA and TCM libraries (AID 1919972); further: on the % scale 0 is the no-effect control and ±100 the full control effect
# Summary of the method: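 CYP2D6 enzyme with pro-luciferin substrate in manufacturer buffer (typically 100 mM KPO4), preincubated 15 min RT with substances (most at 19.5 nM upward); NADPH regeneration system (1x) started 30–45 min RT reaction; P450-Glo luminescence read after 30 min; quinidine as intraplate control.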
# [12] = target: Cytochrome P450 2C9 (Homo sapiens) (UniProt P11712); assay: qHTS for inhibitors of CYP2C9 against the NCATS DSHEA and TCM libraries (AID 1919973);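 further: luminogenic pro-luciferin CYP2C9 substrate turned into luciferin with NADPH regeneration; series mostly up to about 34 µM; on the % scale 0 is the no-effect control and ±100 the full control effect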
# Summary of the method: as §2
# [13] = target: Cytochrome P450 2C19 (Homo sapiens) (UniProt P33261); assay: qHTS for inhibitors of CYP2C19 against the NCATS DSHEA and TCM libraries (AID 1919974);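 further: luminescence from luciferin released by CYP2C19 oxidation of a pro-luciferin substrate; on the % scale 0 is the no-effect control and ±100 the full control effect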
# Summary of the method: as §2
# [14] = KB-3-1 P-gp reporter qHTS against the NCATS DSHEA and TCM libraries (AID 1919975); further: 0% is about no effect
# Summary of the method: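 Parental KB-3-1 human cervical adenocarcinoma cells (500 cells/well, DMEM + 10% FBS) were treated with substances for ~72 h at 37C; viability was read by CellTiter-Glo luminescence.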
# [15] = target: Cytochrome P450 1A2 (Homo sapiens) (UniProt P05177); assay: qHTS for inhibitors of CYPIA2 against the NCATS DSHEA and TCM libraries (AID 1919976); further: series mostly up to about 37 µM; on the % scale 0 is the no-effect control and ±100 the full control effect
# Summary of the method: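 Reaction started with 1x NADPH regeneration solution and run 30-45 min, room temperature, protected from light, after compounds sat 15 min with CYP1A2 and pro-luciferin substrate. P450-Glo detection gave luminescence; furafylline served as control.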
# [16] = qHTS Counterscreen for compound interference against the NCATS DSHEA and TCM libraries (AID 1919978); conditions: firefly luciferase detection reagent interference, luminescence; further: % of control where 0% means no effect
# Summary of the method: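 D-luciferin (1 uM final) or 100 mM potassium phosphate buffer alone was preincubated 15 min at RT with compounds (19.5 nM to 39.8 uM final). Luciferin detection reagent was then added and luminescence read after 30 min at RT.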
# [17] = Dual reporter qHTS for agonist of Pregnane X Receptor (hPXR) against the NCATS DSHEA and TCM libraries: Fluorescence readout (AID 1920058); further: 0% is about no effect
# Summary of the method: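 Viability readout (CellTiter-Fluor, 405/540 nm, 1 h) from agonist-mode PXR dual reporter in hPXR-Luc HepG2 cells. Substances ~24 h, 37 °C, 5% CO2; rifampicin reference, tetraoctyl ammonium bromide cytotoxic control.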
# [18] = target: Nuclear receptor subfamily 1 group I member 2 (Homo sapiens) (UniProt O75469); assay: Dual reporter qHTS for agonist of Pregnane X Receptor (hPXR) against the NCATS DSHEA and TCM libraries: Luminescence readout (AID 1920059); further: 0% is about no effect
# Summary of the method: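 hPXR-Luc HepG2 cells, 2000/well in 5% charcoal-stripped FBS medium, attached 5 h, then exposed 24 h at 37C to compounds. Viability by CellTiter-Fluor, then luciferase luminescence with ONE-Glo.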
# [19] = target: Nuclear receptor subfamily 1 group I member 2 (Homo sapiens) (UniProt O75469); assay: Dual reporter qHTS for antagonist of Pregnane X Receptor (hPXR) against the NCATS DSHEA and TCM libraries: Luminescence Readout (AID 1920060);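 further: HepG2 cells carrying hPXR luciferase reporter stimulated with rifampicin at 2 µM; 0% is about no effect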
# Summary of the method: (§3)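 Antagonist mode: rifampicin 2 uM final co-added with compounds to hPXR-LucHepG2 cells for 24 h at 37C. Viability by CellTiter-Fluor, Ex/Em 405/540 nm, 1 h; reporter by ONE-Glo luminescence.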
# [20] = Dual reporter qHTS for antagonist of Pregnane X Receptor (hPXR) against the NCATS DSHEA and TCM libraries: Fluorescence Readout (AID 1920061); further: 0% is about no effect
# Summary of the method: as §3
# [21] = measured here: PEO1 parental Z-AUC
# Sequence of Nuclear receptor subfamily 1 group I member 2 (Homo sapiens) (O75469 whole entry, looked up): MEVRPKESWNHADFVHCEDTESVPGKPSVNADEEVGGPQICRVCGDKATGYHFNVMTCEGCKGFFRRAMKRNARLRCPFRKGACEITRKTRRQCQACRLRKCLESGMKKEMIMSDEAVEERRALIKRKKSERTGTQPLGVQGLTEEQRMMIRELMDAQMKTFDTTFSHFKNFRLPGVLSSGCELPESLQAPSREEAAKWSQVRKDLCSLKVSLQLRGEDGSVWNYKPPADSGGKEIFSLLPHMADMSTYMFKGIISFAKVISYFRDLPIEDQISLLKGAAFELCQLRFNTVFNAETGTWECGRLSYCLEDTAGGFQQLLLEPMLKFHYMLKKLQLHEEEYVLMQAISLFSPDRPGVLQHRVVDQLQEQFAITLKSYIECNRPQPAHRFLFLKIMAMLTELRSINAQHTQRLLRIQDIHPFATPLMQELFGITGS
# Sequence of Cytochrome P450 3A4 (Homo sapiens) (P08684 whole entry, looked up, canonical isoform): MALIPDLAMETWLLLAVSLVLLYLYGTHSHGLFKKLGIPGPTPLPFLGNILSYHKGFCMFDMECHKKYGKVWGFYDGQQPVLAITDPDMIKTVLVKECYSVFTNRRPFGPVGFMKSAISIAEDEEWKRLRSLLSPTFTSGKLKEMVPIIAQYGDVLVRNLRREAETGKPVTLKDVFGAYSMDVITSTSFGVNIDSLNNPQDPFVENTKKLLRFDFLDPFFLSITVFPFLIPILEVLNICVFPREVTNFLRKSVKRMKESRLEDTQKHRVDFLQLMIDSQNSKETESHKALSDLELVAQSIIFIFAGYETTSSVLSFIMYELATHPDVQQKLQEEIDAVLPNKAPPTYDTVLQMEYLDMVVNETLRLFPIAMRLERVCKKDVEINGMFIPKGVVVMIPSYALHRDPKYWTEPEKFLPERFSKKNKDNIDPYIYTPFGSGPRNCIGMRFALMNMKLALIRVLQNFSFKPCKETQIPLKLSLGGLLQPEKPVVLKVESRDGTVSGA
# Sequence of Cytochrome P450 2C19 (Homo sapiens) (P33261 whole entry, looked up): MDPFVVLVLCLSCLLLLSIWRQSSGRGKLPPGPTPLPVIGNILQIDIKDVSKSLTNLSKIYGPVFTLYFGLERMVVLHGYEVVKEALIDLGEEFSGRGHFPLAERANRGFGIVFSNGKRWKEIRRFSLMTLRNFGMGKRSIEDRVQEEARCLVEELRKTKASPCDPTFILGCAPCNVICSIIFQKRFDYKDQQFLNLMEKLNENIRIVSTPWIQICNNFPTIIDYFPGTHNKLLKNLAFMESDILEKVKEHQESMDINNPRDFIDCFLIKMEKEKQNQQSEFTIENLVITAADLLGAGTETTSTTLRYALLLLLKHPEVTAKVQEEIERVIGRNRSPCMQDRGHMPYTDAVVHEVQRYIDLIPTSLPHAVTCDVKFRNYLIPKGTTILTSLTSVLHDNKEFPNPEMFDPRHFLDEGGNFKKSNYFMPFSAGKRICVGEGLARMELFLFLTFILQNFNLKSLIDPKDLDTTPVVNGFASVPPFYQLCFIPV
# Sequence of Cytochrome P450 2C9 (Homo sapiens) (P11712 whole entry, looked up): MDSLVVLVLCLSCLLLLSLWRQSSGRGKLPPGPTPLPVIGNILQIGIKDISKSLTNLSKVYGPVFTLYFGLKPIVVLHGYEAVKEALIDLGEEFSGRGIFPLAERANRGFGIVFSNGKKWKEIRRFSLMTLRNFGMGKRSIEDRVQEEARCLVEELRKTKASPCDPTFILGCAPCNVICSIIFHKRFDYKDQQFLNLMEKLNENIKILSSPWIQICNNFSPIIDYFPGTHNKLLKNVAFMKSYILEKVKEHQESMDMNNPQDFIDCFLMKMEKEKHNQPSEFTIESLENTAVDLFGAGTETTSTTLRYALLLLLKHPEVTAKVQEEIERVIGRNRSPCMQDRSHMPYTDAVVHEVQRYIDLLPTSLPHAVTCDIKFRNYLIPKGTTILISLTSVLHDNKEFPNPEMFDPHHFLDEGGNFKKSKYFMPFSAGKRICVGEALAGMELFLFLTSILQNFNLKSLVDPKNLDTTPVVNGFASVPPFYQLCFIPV
# Sequence of Cytochrome P450 2D6 (Homo sapiens) (P10635 whole entry, looked up): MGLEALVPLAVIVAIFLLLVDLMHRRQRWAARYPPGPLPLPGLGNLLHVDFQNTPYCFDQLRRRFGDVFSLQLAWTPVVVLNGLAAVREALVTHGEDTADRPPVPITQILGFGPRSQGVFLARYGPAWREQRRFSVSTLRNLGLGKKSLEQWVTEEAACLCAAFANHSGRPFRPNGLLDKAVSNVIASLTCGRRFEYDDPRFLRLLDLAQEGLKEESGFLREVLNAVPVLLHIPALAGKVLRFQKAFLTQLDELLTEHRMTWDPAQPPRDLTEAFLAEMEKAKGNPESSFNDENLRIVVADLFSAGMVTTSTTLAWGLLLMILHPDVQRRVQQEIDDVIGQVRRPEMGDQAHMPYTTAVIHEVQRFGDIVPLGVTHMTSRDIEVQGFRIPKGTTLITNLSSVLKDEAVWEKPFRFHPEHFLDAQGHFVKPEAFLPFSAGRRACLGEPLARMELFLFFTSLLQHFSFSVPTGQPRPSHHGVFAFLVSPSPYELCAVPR
# Sequence of Cytochrome P450 1A2 (Homo sapiens) (P05177 whole entry, looked up): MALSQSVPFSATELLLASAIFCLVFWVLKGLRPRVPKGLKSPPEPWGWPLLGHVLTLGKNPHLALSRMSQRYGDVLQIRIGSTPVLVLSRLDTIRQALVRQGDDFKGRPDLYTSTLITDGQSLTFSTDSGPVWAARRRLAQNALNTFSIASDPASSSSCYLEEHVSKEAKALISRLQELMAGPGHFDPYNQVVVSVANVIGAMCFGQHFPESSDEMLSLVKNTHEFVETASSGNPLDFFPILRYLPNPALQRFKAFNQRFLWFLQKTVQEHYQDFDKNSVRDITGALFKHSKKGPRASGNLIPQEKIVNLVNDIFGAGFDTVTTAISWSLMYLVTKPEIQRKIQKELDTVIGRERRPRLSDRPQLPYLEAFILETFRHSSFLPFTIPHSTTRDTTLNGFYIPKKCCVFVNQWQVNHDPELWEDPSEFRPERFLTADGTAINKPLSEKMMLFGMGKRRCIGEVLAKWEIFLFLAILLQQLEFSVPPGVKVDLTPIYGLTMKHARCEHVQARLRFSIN
smiles,measurement,setting,value
NC12CC3CC(CC(C3)C1)C2,Potency,[1],3.32 µM (active)
same,Potency,[2],8.33 µM (active)
same,Potency,[3],inactive
same,Potency,[4],3.32 µM (active)
same,Potency,[5],0.833 µM (active)
same,Potency,[6],inactive
same,Potency,[7],16.6 µM (active)
same,Z-AUC,[8],0.0042 (inactive)
same,Z-AUC,[8]; [21],0.0418
same,Z-AUC,[8]; measured here: PEO4 Z-AUC,0.463
Cn1c(=O)c2c(ncn2C)n(C)c1=O,Potency,[1],inactive
same,Potency,[2],inactive
same,Potency,[3],inactive
same,Potency,[4],inactive
same,Potency,[5],inactive
same,Potency,[6],inactive
same,Potency,[7],inactive
same,Potency,[9],inactive
same,outcome,[10],inactive
same,outcome,[11],inactive
same,outcome,[12],inactive
same,outcome,[13],inactive
same,outcome,[14],inactive
same,outcome,[15],inactive
same,max response,[16],2.12% (inactive)
same,outcome,[17],inactive
same,outcome,[18],inactive
same,outcome,[19],inactive
same,outcome,[20],inactive
same,Z-AUC,[8],1.16 (inactive)
same,Z-AUC,[8]; [21],1.03
same,Z-AUC,[8]; measured here: PEO4 Z-AUC,1.21
OCCN1CCN(CCCN2c3ccccc3Sc3ccc(C(F)(F)F)cc32)CC1,Potency,[1],16.6 µM (active)
same,Potency,[4],23.5 µM (active)
same,Potency,[5],16.6 µM (active)
same,Potency,[6],inactive
same,Potency,[7],13.2 µM (active)
same,Potency,[9],23.5 µM (active)
same,Z-AUC,[8],0.453 (inactive)
same,Z-AUC,[8]; [21],0.459
same,Z-AUC,[8]; measured here: PEO4 Z-AUC,0.195
C[C@@H]1CC(=O)NN=C1c1ccc(NN=C(C#N)C#N)cc1,Potency,[1],18.7 µM (active)
same,Potency,[3],14.8 µM (active)
same,Potency,[4],18.7 µM (active)
same,Potency,[5],20.9 µM (active)
same,Potency,[7],16.6 µM (active)
same,Potency,[9],23.5 µM (active)
same,Z-AUC,[8],0.769 (inactive)
same,Z-AUC,[8]; [21],0.69
same,Z-AUC,[8]; measured here: PEO4 Z-AUC,0.452
COc1ccccc1N1CCN(CC(O)COc2cccc3ccccc23)CC1 (centres undefined),Potency,[1],inactive
same,Potency,[3],inactive
same,Potency,[5],26.4 µM (active)
same,Potency,[9],13.2 µM (active)
same,Z-AUC,[8],-0.153 (inactive)
same,Z-AUC,[8]; [21],0.273
same,Z-AUC,[8]; measured here: PEO4 Z-AUC,0.504
O=C1Cc2cc(CCN3CCN(c4nsc5ccccc45)CC3)c(Cl)cc2N1,Potency,[1],16.6 µM (active)
same,Potency,[2],20.9 µM (active)
same,Potency,[4],18.7 µM (active)
same,Potency,[5],20.9 µM (active)
same,Potency,[9],23.5 µM (active)
CN1CCN(CCCN2c3ccccc3Sc3ccc(Cl)cc32)CC1,Potency,[1],10.5 µM (active)
same,Potency,[2],23.5 µM (active)
same,Potency,[3],23.5 µM (active)
same,Potency,[4],8.33 µM (active)
same,Potency,[6],inactive
same,Potency,[7],14.8 µM (active)
same,Potency,[9],20.9 µM (active)
